The supplement of paper PMC11732987, “Enantioselective OTUD7B fragment discovery through chemoproteomics screening and high-throughput optimisation” (Communications Chemistry, 2025)
Values without a mark were called inactive.

Key:
Assay in all cases: log2 ratio of Biotin-Ahx-Ub-VS probe labelling (fragment/DMSO); higher = less target engagement (more negative = stronger competition), active = hit call of the paper (q ≤ 0.05, log2 ratio ≤ -1)
Conditions in all cases: compound concentration: 200 uM; treatment time: 3 h
UniProt O00507 = molecular target: UniProt O00507
Method in brief: (§1)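 HEK293T lysate in Tris/CHAPS/IGEPAL buffer with protease inhibitors (495 µg per sample) was given fragment at 200 µM or vehicle for 3 h, in triplicate. It then received Biotin-Ahx-Ub-VS at 0.5 µM final for 1 h. Labelled DUBs were NeutrAvidin-enriched, digested with LysC and trypsin, and run by diaPASEF LC-MS/MS. Values are average log2 fragment/vehicle ratios by unpaired t-test on global-median-normalised Spectronaut quantities of proteins with ≥2 unique peptides.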

UniProt P51784 = molecular target: UniProt P51784
Method in brief: as §1

UniProt Q5T2D3 = molecular target: T1, UniProt Q5T2D3
T1 sequence (whole entry): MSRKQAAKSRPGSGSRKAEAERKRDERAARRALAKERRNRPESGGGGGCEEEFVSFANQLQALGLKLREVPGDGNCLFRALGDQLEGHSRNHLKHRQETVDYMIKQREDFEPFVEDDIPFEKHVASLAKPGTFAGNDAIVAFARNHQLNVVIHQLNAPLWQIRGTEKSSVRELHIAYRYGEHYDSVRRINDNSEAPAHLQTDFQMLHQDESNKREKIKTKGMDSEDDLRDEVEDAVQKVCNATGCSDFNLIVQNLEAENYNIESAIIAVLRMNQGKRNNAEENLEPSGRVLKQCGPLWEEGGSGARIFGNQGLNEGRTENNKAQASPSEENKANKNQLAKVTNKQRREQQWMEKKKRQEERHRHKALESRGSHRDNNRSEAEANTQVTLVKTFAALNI
Method in brief: as §1

UniProt Q8TE49 = molecular target: T2, UniProt Q8TE49
T2 sequence (whole entry): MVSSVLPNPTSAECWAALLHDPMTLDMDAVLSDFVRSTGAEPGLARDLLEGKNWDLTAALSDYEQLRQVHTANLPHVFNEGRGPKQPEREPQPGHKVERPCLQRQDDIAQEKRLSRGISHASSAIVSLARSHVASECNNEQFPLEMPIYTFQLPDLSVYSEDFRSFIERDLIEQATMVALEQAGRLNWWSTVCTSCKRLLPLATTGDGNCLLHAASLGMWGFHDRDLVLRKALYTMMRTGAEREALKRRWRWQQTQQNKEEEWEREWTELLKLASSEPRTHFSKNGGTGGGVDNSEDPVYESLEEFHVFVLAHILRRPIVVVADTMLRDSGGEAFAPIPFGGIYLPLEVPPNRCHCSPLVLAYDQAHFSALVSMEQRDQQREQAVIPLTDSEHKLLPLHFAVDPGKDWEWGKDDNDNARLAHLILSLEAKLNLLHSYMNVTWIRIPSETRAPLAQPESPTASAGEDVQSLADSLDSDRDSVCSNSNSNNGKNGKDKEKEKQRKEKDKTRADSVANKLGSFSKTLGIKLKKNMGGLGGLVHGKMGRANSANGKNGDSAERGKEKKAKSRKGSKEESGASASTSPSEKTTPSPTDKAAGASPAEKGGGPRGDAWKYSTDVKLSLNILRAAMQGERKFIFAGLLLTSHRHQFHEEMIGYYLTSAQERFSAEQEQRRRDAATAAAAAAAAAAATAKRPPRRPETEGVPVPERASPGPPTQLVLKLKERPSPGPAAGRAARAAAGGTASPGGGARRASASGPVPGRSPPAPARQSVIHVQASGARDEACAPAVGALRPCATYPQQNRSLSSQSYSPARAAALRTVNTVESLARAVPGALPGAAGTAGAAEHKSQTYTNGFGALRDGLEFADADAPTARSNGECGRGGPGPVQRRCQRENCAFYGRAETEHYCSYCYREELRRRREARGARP
Method in brief: as §1

UniProt Q9P2H5 = molecular target: T3, UniProt Q9P2H5
T3 sequence (whole entry): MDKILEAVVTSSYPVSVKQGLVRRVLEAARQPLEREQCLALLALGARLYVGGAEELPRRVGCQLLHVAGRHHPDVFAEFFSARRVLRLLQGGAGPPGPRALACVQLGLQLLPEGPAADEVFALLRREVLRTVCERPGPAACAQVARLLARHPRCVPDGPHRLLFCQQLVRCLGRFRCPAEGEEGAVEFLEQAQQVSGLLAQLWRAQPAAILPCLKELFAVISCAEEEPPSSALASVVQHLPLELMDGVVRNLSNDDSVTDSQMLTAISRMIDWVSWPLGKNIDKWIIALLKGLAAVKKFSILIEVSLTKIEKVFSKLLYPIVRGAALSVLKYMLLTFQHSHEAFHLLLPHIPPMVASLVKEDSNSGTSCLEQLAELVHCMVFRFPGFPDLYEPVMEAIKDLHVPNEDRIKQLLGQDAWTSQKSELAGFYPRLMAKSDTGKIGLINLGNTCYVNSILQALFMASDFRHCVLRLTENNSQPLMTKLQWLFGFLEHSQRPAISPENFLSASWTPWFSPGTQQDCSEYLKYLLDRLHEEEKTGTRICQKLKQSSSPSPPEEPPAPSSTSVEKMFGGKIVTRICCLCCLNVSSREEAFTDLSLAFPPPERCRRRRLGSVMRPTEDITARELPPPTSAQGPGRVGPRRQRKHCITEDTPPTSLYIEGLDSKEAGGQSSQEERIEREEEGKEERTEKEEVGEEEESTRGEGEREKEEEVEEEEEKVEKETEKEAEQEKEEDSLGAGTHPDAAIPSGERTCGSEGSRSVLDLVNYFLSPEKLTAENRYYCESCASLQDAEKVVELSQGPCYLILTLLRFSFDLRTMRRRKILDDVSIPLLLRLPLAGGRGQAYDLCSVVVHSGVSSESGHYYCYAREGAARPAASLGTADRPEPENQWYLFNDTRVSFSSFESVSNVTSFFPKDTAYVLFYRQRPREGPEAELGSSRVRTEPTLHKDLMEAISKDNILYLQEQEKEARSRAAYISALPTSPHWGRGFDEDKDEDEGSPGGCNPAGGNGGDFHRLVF
Method in brief: as §1

UniProt Q9UGI0 = molecular target: T4, UniProt Q9UGI0
T4 sequence (whole entry): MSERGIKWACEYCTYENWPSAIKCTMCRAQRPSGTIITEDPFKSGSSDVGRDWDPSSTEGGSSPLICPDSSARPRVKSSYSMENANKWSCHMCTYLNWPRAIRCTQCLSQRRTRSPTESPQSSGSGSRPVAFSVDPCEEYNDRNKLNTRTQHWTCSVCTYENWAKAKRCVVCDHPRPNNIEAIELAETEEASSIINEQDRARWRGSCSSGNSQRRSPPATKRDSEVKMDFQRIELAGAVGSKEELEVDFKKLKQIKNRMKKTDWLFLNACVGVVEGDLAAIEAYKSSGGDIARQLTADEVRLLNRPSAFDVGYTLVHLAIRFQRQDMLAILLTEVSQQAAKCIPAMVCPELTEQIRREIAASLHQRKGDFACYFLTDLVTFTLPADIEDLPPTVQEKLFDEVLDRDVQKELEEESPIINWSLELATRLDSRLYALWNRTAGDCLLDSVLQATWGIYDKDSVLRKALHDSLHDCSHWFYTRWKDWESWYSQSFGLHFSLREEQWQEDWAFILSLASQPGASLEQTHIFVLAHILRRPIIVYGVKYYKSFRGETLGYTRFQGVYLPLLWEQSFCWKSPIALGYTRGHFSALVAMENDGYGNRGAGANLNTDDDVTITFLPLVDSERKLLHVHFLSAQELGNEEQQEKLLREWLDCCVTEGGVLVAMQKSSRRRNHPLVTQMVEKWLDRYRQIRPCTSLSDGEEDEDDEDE
Method in brief: as §1

YOD1 = molecular target: T5, YOD1 (UniProt Q5VVQ6)
T5 sequence (whole entry): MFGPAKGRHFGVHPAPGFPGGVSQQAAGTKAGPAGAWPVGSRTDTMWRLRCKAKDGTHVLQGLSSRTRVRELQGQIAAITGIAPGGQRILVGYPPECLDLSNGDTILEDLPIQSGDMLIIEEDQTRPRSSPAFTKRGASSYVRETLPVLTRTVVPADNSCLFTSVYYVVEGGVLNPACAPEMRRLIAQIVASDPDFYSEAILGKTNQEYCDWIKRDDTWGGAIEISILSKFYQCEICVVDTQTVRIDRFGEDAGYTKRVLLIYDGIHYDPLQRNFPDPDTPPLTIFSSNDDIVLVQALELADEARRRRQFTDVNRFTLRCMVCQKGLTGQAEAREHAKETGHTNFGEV
Method in brief: as §1

Sequence of UniProt P51784 (P51784 whole entry): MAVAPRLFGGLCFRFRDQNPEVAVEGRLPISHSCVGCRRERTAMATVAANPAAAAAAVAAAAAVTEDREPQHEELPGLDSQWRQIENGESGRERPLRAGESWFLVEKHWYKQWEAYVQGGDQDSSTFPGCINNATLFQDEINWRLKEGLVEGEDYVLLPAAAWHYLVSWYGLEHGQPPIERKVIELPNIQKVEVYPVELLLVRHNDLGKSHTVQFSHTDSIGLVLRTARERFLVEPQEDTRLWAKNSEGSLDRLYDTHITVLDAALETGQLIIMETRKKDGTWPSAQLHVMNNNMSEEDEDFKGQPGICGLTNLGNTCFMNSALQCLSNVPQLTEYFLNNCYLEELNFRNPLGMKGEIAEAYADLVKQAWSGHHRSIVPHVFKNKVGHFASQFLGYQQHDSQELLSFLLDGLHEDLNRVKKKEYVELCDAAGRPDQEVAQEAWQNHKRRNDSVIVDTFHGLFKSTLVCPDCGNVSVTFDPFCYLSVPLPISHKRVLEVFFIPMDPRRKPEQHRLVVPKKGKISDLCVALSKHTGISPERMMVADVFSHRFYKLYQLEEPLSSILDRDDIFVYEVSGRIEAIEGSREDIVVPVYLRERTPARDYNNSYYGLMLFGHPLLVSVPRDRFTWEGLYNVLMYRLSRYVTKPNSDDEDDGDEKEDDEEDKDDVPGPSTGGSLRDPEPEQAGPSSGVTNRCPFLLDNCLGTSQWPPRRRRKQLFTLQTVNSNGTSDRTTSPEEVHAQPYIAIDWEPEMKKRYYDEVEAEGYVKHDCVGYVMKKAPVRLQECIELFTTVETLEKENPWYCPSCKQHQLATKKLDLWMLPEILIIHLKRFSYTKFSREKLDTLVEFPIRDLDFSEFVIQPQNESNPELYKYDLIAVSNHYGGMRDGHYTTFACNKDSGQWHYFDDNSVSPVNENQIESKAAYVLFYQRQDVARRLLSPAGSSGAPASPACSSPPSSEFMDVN
Sequence of UniProt O00507 (O00507 whole entry, the tested form may be a part): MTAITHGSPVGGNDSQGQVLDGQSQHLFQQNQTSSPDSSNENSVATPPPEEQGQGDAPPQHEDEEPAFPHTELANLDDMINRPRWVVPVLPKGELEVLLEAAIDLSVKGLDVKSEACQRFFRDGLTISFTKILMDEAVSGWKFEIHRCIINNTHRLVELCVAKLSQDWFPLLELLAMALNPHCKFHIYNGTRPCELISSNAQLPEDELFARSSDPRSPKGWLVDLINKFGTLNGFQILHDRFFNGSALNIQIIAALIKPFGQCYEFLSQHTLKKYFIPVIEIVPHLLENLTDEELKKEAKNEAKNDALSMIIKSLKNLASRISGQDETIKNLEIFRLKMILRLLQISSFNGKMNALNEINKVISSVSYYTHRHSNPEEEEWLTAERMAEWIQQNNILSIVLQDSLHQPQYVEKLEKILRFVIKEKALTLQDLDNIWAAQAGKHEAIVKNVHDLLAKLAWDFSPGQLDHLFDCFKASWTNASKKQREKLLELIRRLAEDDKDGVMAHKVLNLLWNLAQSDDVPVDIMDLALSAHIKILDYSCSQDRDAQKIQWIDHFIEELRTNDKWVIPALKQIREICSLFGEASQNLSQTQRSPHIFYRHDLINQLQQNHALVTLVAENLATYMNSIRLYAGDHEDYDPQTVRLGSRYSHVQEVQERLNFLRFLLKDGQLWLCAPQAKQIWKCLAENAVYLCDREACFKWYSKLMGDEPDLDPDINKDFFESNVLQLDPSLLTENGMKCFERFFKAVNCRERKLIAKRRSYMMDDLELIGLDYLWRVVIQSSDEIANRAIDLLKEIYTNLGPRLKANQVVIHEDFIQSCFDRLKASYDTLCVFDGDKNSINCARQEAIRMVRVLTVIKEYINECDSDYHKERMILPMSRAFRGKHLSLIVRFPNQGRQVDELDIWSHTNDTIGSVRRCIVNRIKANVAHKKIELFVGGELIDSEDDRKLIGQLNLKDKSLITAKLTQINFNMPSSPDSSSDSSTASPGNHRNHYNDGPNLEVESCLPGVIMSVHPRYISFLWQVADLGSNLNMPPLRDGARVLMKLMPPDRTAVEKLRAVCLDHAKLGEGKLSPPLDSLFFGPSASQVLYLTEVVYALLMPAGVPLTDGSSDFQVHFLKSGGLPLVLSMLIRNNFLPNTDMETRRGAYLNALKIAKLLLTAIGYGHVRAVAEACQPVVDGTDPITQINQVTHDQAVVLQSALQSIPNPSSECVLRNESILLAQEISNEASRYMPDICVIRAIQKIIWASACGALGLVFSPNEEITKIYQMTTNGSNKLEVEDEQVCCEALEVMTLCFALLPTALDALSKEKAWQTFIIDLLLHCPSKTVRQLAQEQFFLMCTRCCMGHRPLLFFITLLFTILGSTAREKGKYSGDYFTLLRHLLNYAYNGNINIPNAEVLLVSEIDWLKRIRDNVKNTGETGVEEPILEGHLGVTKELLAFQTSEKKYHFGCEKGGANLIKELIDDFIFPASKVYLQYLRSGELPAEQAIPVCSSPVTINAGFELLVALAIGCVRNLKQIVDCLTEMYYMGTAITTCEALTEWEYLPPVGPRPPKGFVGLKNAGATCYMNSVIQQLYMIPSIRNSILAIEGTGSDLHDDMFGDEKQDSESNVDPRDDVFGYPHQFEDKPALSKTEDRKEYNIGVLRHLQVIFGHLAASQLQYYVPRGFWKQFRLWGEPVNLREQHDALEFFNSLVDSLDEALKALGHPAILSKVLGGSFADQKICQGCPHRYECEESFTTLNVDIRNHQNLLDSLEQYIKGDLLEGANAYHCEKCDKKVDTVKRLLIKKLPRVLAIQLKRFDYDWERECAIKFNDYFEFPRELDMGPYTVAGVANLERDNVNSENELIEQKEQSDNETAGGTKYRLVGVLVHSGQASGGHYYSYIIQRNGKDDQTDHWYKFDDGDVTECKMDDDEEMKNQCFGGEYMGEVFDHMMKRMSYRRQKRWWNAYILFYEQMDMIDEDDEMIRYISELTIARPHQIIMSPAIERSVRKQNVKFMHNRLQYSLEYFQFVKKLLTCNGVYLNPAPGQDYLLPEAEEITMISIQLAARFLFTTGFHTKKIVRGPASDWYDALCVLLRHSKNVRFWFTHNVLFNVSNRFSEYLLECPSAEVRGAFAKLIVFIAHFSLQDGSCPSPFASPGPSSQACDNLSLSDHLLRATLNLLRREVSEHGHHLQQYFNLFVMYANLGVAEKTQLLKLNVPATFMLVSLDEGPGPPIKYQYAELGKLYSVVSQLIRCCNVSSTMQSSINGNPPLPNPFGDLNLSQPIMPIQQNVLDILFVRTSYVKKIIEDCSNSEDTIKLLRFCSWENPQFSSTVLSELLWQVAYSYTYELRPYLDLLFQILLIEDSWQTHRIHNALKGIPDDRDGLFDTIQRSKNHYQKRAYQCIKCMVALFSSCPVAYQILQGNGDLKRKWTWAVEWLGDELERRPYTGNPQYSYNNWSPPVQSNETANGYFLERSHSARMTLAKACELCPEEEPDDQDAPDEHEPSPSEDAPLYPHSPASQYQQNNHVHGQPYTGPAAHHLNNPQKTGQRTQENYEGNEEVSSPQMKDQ

SMILES | log2 ratio of Biotin-Ahx-Ub-VS probe labelling (UniProt O00507) | log2 ratio of Biotin-Ahx-Ub-VS probe labelling (UniProt P51784) | log2 ratio of Biotin-Ahx-Ub-VS probe labelling (UniProt Q5T2D3) | log2 ratio of Biotin-Ahx-Ub-VS probe labelling (UniProt Q8TE49) | log2 ratio of Biotin-Ahx-Ub-VS probe labelling (UniProt Q9P2H5) | log2 ratio of Biotin-Ahx-Ub-VS probe labelling (UniProt Q9UGI0) | log2 ratio of Biotin-Ahx-Ub-VS probe labelling (YOD1)
O=C(CCl)N1CCCN(C(=O)c2ccc(Cl)cc2)CC1 | -0.381 | -0.139 | -0.134 | -0.265 | -0.166 | -0.84 | -0.417
Cc1nc(CN2CCCN(C(=O)CCl)CC2)no1.Cl | 0.543 | 0.151 | -0.111 | 0.0982 | -0.193 | 0.143 | 0.273
O=C(CCl)N[C@H]1CC[C@@H](CO)CC1 | -0.725 | -0.788 | -0.746 | -1.32 (active) | -0.775 | -0.944 | -0.784
O=C(CCl)N1CCC(=C(F)CO)C1 | 0.605 | 0.155 | 0.0125 | -0.47 | -0.115 | -0.16 | 0.406
O=C(CCl)N1CCOC2(CCC2)C1 | 0.31 | 0.244 | 0.00991 | -0.696 | 0.0475 | -0.71 | 0.154
Cc1cccn2cc(CCNC(=O)CCl)nc12.Cl | -0.143 | -0.122 | -0.0486 | -0.332 | -0.379 | -0.18 | -0.095
O=C(CCl)N1CCC(c2noc3cc(F)ccc23)CC1 | -0.609 | 0.00105 | -0.212 | -0.807 | -0.0991 | -1.02 (active) | -0.0109
O=C(CCl)NCc1ccc(Cl)cc1 | 0.318 | 0.0262 | -0.0567 | -0.395 | 0.00401 | -0.0432 | 0.238
CN(Cc1nc2ccccc2[nH]1)C(=O)CCl.Cl | -0.702 | 0.00766 | -0.19 | -0.268 | 0.121 | -0.937 | 0.0427
Cc1nc(CC2CCN(C(=O)CCl)CC2)no1 | -0.771 | -0.658 | -0.786 | -1.04 (active) | -0.59 | -0.834 | -0.679
O=C(CCl)NCc1cccc(F)c1 | 0.176 | -0.104 | -0.0819 | -0.349 | 0.0328 | -0.684 | -0.0324
O=C(CCl)NCC1(c2ccccc2)CC1 | 0.153 | 0.117 | -0.0752 | -0.408 | -0.071 | -1.08 (active) | 0.0857
CC(NC(=O)CCl)c1noc(Cc2ccccc2)n1 (centres undefined) | -0.447 | -0.0798 | -0.347 | -0.443 | -0.534 | -0.904 | -0.247
COCC1C=CCCN1C(=O)CCl (centres undefined) | -0.284 | -0.0747 | -0.118 | -0.259 | -0.0309 | -1.01 (active) | -0.0106
O=C(CCl)N1CCC(c2nc3ccccc3o2)CC1 | -0.57 | -0.0526 | -0.14 | -0.625 | -0.191 | -0.567 | -0.217
CNC(=O)Cn1cc(NC(=O)CCl)cn1 | -0.146 | -0.115 | -0.427 | -0.553 | -0.256 | -1.09 (active) | -0.252
CC(NC(=O)CCl)c1cc2n(n1)CCCC2.Cl (centres undefined) | 0.229 | 0.0045 | 0.0101 | -0.631 | -0.0486 | 0.22 | -0.00538
O=C(CCl)N1CCCC1c1ccsc1 (centres undefined) | -0.118 | -0.115 | -0.188 | -0.72 | -0.412 | -1.53 (active) | 0.14
O=C(CCl)N1CCc2nc[nH]c2C1c1ccc(Cl)cc1 (centres undefined) | -0.893 | 0.194 | -0.0219 | -1.15 (active) | -0.000874 | -1.05 (active) | -0.117
O=C(CCl)Nc1ccc(Cl)c(F)c1 | -0.588 | -0.219 | -0.339 | -0.571 | -0.0638 | -1.27 (active) | -0.313
O=C(CCl)N(Cc1ccsc1)C1CC1 | -0.302 | -0.0887 | -0.0506 | -0.101 | 0.0505 | -0.949 | -0.0601
O=C(CCl)N1CCC(OCc2ccccc2F)CC1 | -0.226 | 0.146 | -0.173 | -0.355 | 0.097 | -0.394 | 0.135
